Reference: PubChem BioAssay (NCATS)
Records with an inconclusive call do not appear. The source made the active and inactive calls. The call rests on the fitted dose curve; tested in HEK293 reporter line.

experiment: qHTS for Inhibitors of the Functional Ribonucleoprotein Complex (vRNP) of Lymphocytic Choriomeningitis Arenaviruses (LCMV): Viability assay - alamar blue signal for LCMV Primary Screen (AID 1347085); conditions: alamar blue viability counter-screen, LCMV vRNP screen cells; series mostly up to 57.5 µM; activity change, negative = lower viability: at the top concentration; further: nearly all actives have a fitted effect of over 80% in size
On the % scale 0 is the no-effect control and ±100 the full control effect.

Compound | activity change, negative = lower viability
CC(C)(C)[N+]([O-])=Cc1ccc(S(=O)(=O)O)cc1S(=O)(=O)O | -17.6% (inactive)
CCCCCC1CCCC(=O)O1 (stereo not drawn) | 7.83% [at 115 µM] (inactive)
CCCC(=O)OC | 18.3% [at 115 µM] (inactive)
N[C@@H](CSS(=O)(=O)O)C(=O)O | 14.7% (inactive)
CC(C)=CCC/C(C)=C/COC=O | 11% [at 115 µM] (inactive)
Nc1oc2ccccc2c1C(=O)Cc1ccccc1O[C@@H]1O[C@H](CO)[C@@H](O)[C@H](O)[C@H]1O | -3.81% (inactive)
COc1cc(C2c3cc4c(c(O)c3CC3COC(=O)C32)OCO4)cc(OC)c1O (stereo not drawn) | -104% (inactive)
O=Cc1ccc(O)cc1O | 1.2% (inactive)
O=C(O)[C@@H]1Cc2c([nH]c3ccccc23)C2CCC(=O)N21 (stereo partly drawn) | -1.49% (inactive)
CCCCC[C@H](O)/C=C/[C@H]1OC(=O)C[C@H](O)[C@@H]1C/C=C\CCCC(=O)O | 3.55% [at 5.82 µM] (inactive)
Cc1[nH]c(C=C2C(=O)Nc3ccc(S(=O)(=O)N(C)c4cccc(Cl)c4)cc32)c(C)c1C(=O)N1CCN(C)CC1 | -10.5% (inactive)
O=C1c2ccccc2C(=O)c2c(O)ccc(O)c21 | -12.7% (inactive)
CC1(C)O[C@@H]2C[C@@H]3[C@H]4C[C@@H](F)C5=CC(=O)C=C[C@]5(C)[C@@]4(F)[C@@H](O)C[C@]3(C)[C@]2(C(=O)CO)O1 | -4.05% (inactive)
CC12CCC(C1)C(C)(C)C2O (stereo not drawn) | -139% [at 115 µM] (inactive)
C/C=C(\C)C(=O)O[C@H](c1cc2ccc(=O)oc2cc1OC)[C@@H](O)C(C)(C)O | -1.34% (inactive)
C=C(C)c1cc2c(ccc3ccc(=O)oc32)o1 | 9.68% (inactive)
COC(=O)c1c(C)cc(O)c(C)c1O | -0.74% (inactive)
CC(C)(O)c1ccc2c(c1)CCC1C(C)(C(=O)O)CCCC21C (stereo not drawn) | -16.7% (inactive)
